The list is not random: actives were taken first. Their share in the collection is about 3.5%.
GPR151 ag: activators of human GPR151, primary screen, cell-based, PathHunter beta-arrestin, luminescence. activation, % at 11.2 µM. actives 1% (n = 650,000). G-protein coupled receptor 151 (Homo sapiens), Q8TDV0. AID 1508602, 2020. PathHunter beta-arrestin GPR151 cells; in the data active means activation above about 4.9%;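 further: 0% = median of compound wells and 100% = cells with positive control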
FBW7 act: FBW7 E3 ligase activators, primary screen, biochemical, AlphaScreen, human; F-box/WD repeat-containing protein 7 (Homo sapiens), Q969H0; AlphaScreen FBW7–phospho-cyclin E peptide binding, activator screen; normalized activity (activation), % at 26.1 µM; actives 0.13% (n = 650,000); in the data active means normalized activity above about 1.9%;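 further: purified mutant Fbw7 with reduced substrate affinity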
TEAD-YAP block: TEAD-YAP interaction inhibition, primary screen, TEAD-YAP interaction inhibitor project, luminescence, HEK-TIYL cells; TEAD-Gal4/YAP UAS-luciferase luminescence; inhibition, % at 9.12 µM; actives 1.4% (n = 640,000); in the data active means inhibition above about 32%;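 further: 0% = median of test compound wells and 100% = reference inhibitor wells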
MITF primary: MITF inhibitors, primary screen, biochemical, AlphaScreen, human; Microphthalmia-associated transcription factor (Homo sapiens), O75030; AlphaScreen MITF homodimerization, bead proximity signal; inhibition, % at 2.6 µM; actives 0.91% (n = 650,000); AID 1259374, 2018; in the data active means inhibition above about 50%;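 further: 0% = vehicle wells with protein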
Target sequence (O75030 whole entry, looked up): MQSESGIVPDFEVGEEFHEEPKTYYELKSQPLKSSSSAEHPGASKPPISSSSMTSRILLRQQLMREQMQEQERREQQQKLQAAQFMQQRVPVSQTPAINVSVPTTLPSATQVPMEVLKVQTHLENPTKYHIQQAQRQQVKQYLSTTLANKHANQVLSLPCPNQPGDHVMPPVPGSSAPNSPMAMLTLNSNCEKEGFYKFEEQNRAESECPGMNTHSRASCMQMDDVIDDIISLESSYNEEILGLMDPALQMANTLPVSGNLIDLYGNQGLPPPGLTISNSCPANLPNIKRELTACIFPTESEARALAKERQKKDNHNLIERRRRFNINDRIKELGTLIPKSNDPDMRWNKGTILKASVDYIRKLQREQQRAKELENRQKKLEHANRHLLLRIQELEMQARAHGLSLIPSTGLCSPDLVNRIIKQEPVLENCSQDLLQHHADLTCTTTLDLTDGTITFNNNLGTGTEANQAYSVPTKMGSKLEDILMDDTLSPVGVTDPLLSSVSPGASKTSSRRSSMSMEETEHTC
Starred values were filed as active, the others as inactive.

SMILES | GPR151 ag | FBW7 act | TEAD-YAP block | MITF primary
Cn1c(=O)c2ncn(CC(=O)N/N=C/c3cc(Br)ccc3O)c2n(C)c1=O | -1 | -1 | 12 | 63*
CN(C)c1ccc(/C=N/NC(=O)CNc2ccc3ccccc3c2)o1 | 0 | 0 | 10 | 15
O=C(NCCN1CCNCC1)c1c(O)c2c([nH]c1=O)CCCC2 | 2 | 0 | 7 | 3
CC(=O)c1cccc(-c2cc(C(=O)NCc3cccnc3)ccn2)c1 | 0 | 0 | -9 | -7
Cc1ccc2cccc(OS(=O)(=O)c3ccccc3C)c2n1 | 2 | 1 | 6 | -4
O=C(O)c1c[nH]c2ccc(S(=O)(=O)N3CCCc4ccccc43)cc2c1=O | 1 | 0 | 48* | 1
COC(=O)c1ccc(C)c(NS(=O)(=O)c2ccc(C)cc2)c1 | 0 | 0 | 56* | -6
COC(=O)c1[nH]c2c(c1C)C(=O)CC(c1cc(OC)ccc1OC)C2 (stereo unspecified) | 0 | 0 | 46* | -5
COc1cc([N+](=O)[O-])cc2c1NC(c1ccc(C(=O)O)cc1)C1CC=CC21 (stereo unspecified) | -1 | 0 | 7 | 75*
CCc1ccccc1NC(=O)c1ccc(NCc2ccccc2OC)c([N+](=O)[O-])c1 | 0 | 0 | 43* | 4
CCOC(=O)c1[nH]c(C)c(C(=O)Nc2ccccc2F)c1C | -2 | 1 | 30 | 13
CC1=NN(c2ccccc2)C(=O)/C1=C(/c1ccccc1)N1CCOCC1 | 1 | 0 | 40* | -5
O=C(Nc1nc(-c2ccc(S(=O)(=O)N3CCCCCC3)cc2)cs1)c1cccs1 | 0 | 0 | -1 | 5
COc1ccc(C2C3=C(CCCC3=O)Nc3ccc4nc(C)ccc4c32)c(OC)c1 (stereo unspecified) | 0 | 0 | -2 | 0
COc1ccc(C(=O)n2c(=S)nc3ccccn32)cc1 | -1 | 0 | 74* | 9
COC(=O)c1ccccc1C(=O)N1CCN(c2nc3ccc(SC)cc3s2)CC1 | -1 | 0 | 47* | 5
COCCN1C(=O)c2ccccc2C(C(=O)NC(C)C)C1c1cccs1 (stereo unspecified) | 1 | 1 | 12 | 7
CC(=O)c1ccc(Cn2nnc3c(=O)[nH]c(C(=O)Nc4ccc(F)cc4)nc32)cc1 | 0 | 0 | -6 | 9
O=C1NC(=S)NC(=O)C1=Cc1cccc(OCc2ccc(C(=O)O)cc2)c1 | -7 | 0 | -56 | 9
NC(=O)C1(N2CCCCC2)CCN(C(=O)c2ccc3c(=O)n(C4CCCC4)c(=S)[nH]c3c2)CC1 | 1 | 1 | 3 | 5
COc1cc2c(cc1OC)n(CC(=O)NC1CCCC1)n1c(C)cc(=O)nc21 | -1 | 1 | 12 | -2
COc1ccc(-c2cn3c4c(=O)n(C)c(=O)n(C)c4nc3n2-c2ccc(C)cc2)cc1OC | 2 | 0 | -7 | 2
COc1cccc(C(=O)/C=C\Nc2ccc(OC)cc2OC)c1 | -9 | 0 | 80* | 1
Cc1cc(-c2nnc(NC(=O)C3(c4ccccc4)CCOCC3)o2)nn1C(C)C | -1 | 0 | 9 | 13
CCOc1ccc(/C=C2\SC(=S)N(CCCC(=O)O)C2=O)cc1 | -1 | 0 | 79* | 2
SMILES | GPR151 ag | FBW7 act | TEAD-YAP block | MITF primary
NC(=O)C1CCN(c2oc(-c3ccco3)nc2S(=O)(=O)c2ccccc2)CC1 | 0 | 0 | 2 | 8
COc1ccc(-c2cc(C(=O)NCc3ccc(Cl)cc3)no2)cc1 | 1 | 0 | 4 | -1
CCCOc1ccc(/C(=N\O)C(C)(C)NO)cc1 | -2 | 0 | -23 | -14
O=C(NC1CCCCC1)c1cnc(N2CCN(c3ncccn3)CC2)c2ccccc12 | -1 | 0 | 0 | 2
O=c1oc2ccc(Cl)cc2c(=O)n1-c1cccc([N+](=O)[O-])c1 | -3 | 0 | 75* | -1
CCCCSc1nc2sc3c(c2c(=O)n1Cc1ccccc1)CCC3 | 1 | 0 | 3 | 3
CCOc1ccc(-c2nc(CSCC(=O)O)c(C)o2)cc1 | 1 | 0 | 98* | -10
Cn1cc(-c2ccc3cnc(Nc4ccc(-c5ccc(N6CCOCC6)nc5)cc4)nc3c2Cl)cn1 | 0 | 0 | 18 | 2
COc1ccc(CCNc2nc(-c3ccccc3)ncc2C)cc1 | -2 | 0 | 42* | -4
O=C(Cn1ccc([N+](=O)[O-])n1)NCc1ccccc1 | 3 | 0 | -1 | -5
Cc1cc(NCCCN2CCCC2=O)nc(N2CCOCC2)n1 | -1 | 7.4* | -3 | 8
COc1ccc(C(=O)Nc2ccc(-c3cn4ccsc4n3)cc2)c(OC)c1 | 0 | 2.0* | -15 | -5
O=C(Nc1cccc(I)c1)c1cc([N+](=O)[O-])ccc1Cl | 0 | 1 | 45* | 8
CCOc1ccc(S(=O)(=O)N(C(=O)c2ccncc2)c2ccc3oc(C)c(C(=O)OC)c3c2)cc1 | 3 | 0 | 64* | -8
COCCN1Cc2cccc(C(=O)N3CCN(C4CCCCC4)CC3)c2C1=O | -1 | 0 | 1 | -16
COc1cc(-c2nc(Nc3ccccc3F)c3ccccc3n2)cc(OC)c1OC | 0 | 0 | 32* | -1
CC(=O)/C=C1\N(C)c2ccccc2C1(C)C | 1 | 0 | -10 | 10
Cc1cc(C)cc(N(CC(=O)NCCSCc2ccccc2Cl)S(C)(=O)=O)c1 | -1 | 0 | 2 | -10
CC(Oc1ccccc1)C(=O)Nc1ncc(Cc2ccccc2)s1 (stereo unspecified) | -1 | 0 | 42* | 0
c1cncc(CNc2nc(Nc3ccc(N4CCOCC4)cc3)nc3c2ncn3C2CCCCC2)c1 | -1 | 0 | -3 | 14
CC1=NOC(=O)/C1=C/c1ccccc1OS(=O)(=O)c1ccc(C)cc1 | 0 | 0 | 5 | 70*
COc1ccc(/C=C2\C=C(c3ccccc3)N(c3cccc4ccccc34)C2=O)cc1 | -2 | 0 | 57* | 18
O=C1NC(c2ccccc2O)C(C(=O)c2ccccc2)C(O)(C(F)(F)F)N1 (stereo unspecified) | 0 | 0 | 4 | 4
COc1ccc(C(=O)C[n+]2cccc(Br)c2)cc1 | 0 | 0 | -5 | -6
O=C(CCCn1c(SCC(=O)NC2CCCC2)nc2ccccc2c1=O)NCc1ccccc1 | 0 | 0 | -4 | 4
SMILES | GPR151 ag | FBW7 act | TEAD-YAP block | MITF primary
Cn1cc(-c2ccc3cnc(Nc4ccc(-n5cnc(N6CCOCC6)n5)cc4)cc3c2)cn1 | 1 | 0 | 83* | 0
COc1ccc(-c2cc(C(=O)Nc3nnc(-c4cccnc4)s3)c3ccccc3n2)cc1 | 0 | 0 | 2 | 17
c1ccc2c(c1)Nc1ccccc1C2NNC1c2ccccc2Nc2ccccc21 | 0 | 0 | 69* | 0
COc1cc(Nc2nc(Nc3ccnn3C)nc3c2ncn3-c2ccsc2)cc(OC)c1OC | 0 | 0 | 63* | 16
CC(=O)OC(=C(Cl)Cl)c1ccc(C(OC(C)=O)=C(Cl)Cl)cc1 | 4 | 0 | 42* | -1
CCOc1cc(C(=O)O)c(NC(=O)c2ccccc2SC)cc1OC | -1 | 0 | 10 | 14

Assay outcomes from PubChem.
